Consider 19 sequences from the OligoGym collection.
Also: reference of the scale not given here.

In the first assay the target is HINT3. The assay can be described thus: pooled miR-30 sensor sort-seq; sequence = guide strand. The following applies: shRNA.
TAACTGACTACTTACTGAGAAA registered a sensor-assay potency score (higher = more potent) of -1.61.

With TATAACTGACTACTTACTGAGA, the sensor-assay potency score (higher = more potent) was -0.693.

TATCTTTGAAGCAAATTAGGTC: the sensor-assay potency score (higher = more potent) was -0.138.

For TTCTACTTGATCTTTCCTTAGA, the sensor-assay potency score (higher = more potent) is -0.545.

Regarding TTTGAAGCAAATTAGGTCCTCA, the sensor-assay potency score (higher = more potent) turned out to be 0.444. Turning to TACCACTTCATGCTGAACCAAG, the sensor-assay potency score (higher = more potent) was -0.805. On the same count and under the same terms, the same measure for TCTTAGGAAACAGACATTCAGA: -1.03; for TTGACTCTATAAACCAACTTGG: -0.569. In turn, TTTTCCAACAGTTACCATGTTC displayed a sensor-assay potency score (higher = more potent) of -0.723. Consider TTGATTAACAGAATTTGTCTTA, for which the sensor-assay potency score (higher = more potent) came out at 0.577. For ATTGACTCTATAAACCAACTTG, the sensor-assay potency score (higher = more potent) was -0.483.

As for TATCATATATATAAAATCCTTA, the sensor-assay potency score (higher = more potent) is -0.582.

Another assay has as its target HIP1R. The assay is described as above. To be noted: shRNA.
Sequence TTGAAGTACAGCATGTCGGAGG showed a sensor-assay potency score (higher = more potent) of -0.0916. Consider TAATCAAACATCTCCACAGTGA, for which the sensor-assay potency score (higher = more potent) is -0.629. On the same count and under the same terms, the same measure for TTGAACAGGAGCTTGACCGTGT: 0.954. TTGGTCAGCAGCAGCTTGGTGT: the sensor-assay potency score (higher = more potent) was -0.763.

For TTCTTGGTGGTTACACTTCGGG, the sensor-assay potency score (higher = more potent) is -1.05. As to ATGTTGTTGACATCGGTCCCAG, the sensor-assay potency score (higher = more potent) was -0.946.

In turn, TACCTCATCTGTCACCTCCAGG returned a sensor-assay potency score (higher = more potent) of -0.947.
